Laboratory results published in PubChem BioAssay.
For some of these results: Results with a measured potency or affinity are listed apart.

Assay: suppressors of polyQ aggregation in yeast, 75Q-TubU reporter (AID 1593)
Conditions: Yeast 75Q polyglutamine aggregation reporter

Point of comparison: CC1=NN(c2ccccc2)C(=O)C1, score 1.27. Against it:
- Nc1ccc(N=Nc2ccccc2)c(N)n1 — higher, 1.35
- CC(C)NNC(=O)c1ccncc1 — lower, 1.22
- Cc1cc2cc3c(C)cc(=O)oc3c(C)c2o1 — lower, 0.49
- CC/C(=C(/CC)c1ccc(O)cc1)c1ccc(O)cc1 — lower, 0.36
- CN1CCC(=C2c3ccccc3Sc3ccccc32)CC1 — higher, 1.33
- CCCCCCCCNC(C)C(O)c1ccc(SC(C)C)cc1 (configuration not stated) — lower, -1.11
- Cc1cc(O)cc(C)c1Cl — lower, 0.53
- CCn1cc(C(=O)O)c(=O)c2cc3c(cc21)OCO3 — lower, 1.16
- CCN(CC)C(C)CN1c2ccccc2Sc2ccccc21 (configuration not stated) — lower, 1.11
- CCCCC1C(=O)N(c2ccccc2)N(c2ccc(O)cc2)C1=O (configuration not stated) — lower, 0.89
- CCCCNc1ccc(C(=O)OCCN(C)C)cc1 — higher, 1.3
- CCCCC(CC)CN=C(N)NC(N)=NCCCCCCN=C(N)NC(N)=NCC(CC)CCCC (configuration not stated) — lower, -1.46
- O=C1C(O)=C(O)C(=O)C(O)=C1O — lower, 0.92

Assay: rescue of polyQ-huntingtin neuronal dysfunction in worms, whole organism, C. elegans mechanosensory neurons, N-terminal huntingtin (AID 1599)
Conditions: touch response, stronger effect = higher value

Point of comparison: CCN(CC)C(C)CN1c2ccccc2Sc2ccccc21 (configuration not stated), rescue above control -4.48. Against it:
- Nc1ccc(N=Nc2ccccc2)c(N)n1 — higher, -1.41
- CC/C(=C(/CC)c1ccc(O)cc1)c1ccc(O)cc1 — lower, -4.53
- CCCCCCCCNC(C)C(O)c1ccc(SC(C)C)cc1 (configuration not stated) — higher, 0
- CCCCC1C(=O)N(c2ccccc2)N(c2ccc(O)cc2)C1=O (configuration not stated) — higher, -3.48
- CCCCC(CC)CN=C(N)NC(N)=NCCCCCCN=C(N)NC(N)=NCC(CC)CCCC (configuration not stated) — higher, 0
- O=C1C(O)=C(O)C(=O)C(O)=C1O — lower, -5.82

Assay: inhibitors of mitochondrial cytochrome c release, biochemical, purified mitochondria (AID 1603);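 also: mouse liver mitochondria challenged with calcium chloride; signal normalized to the plate average as 100%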
Conditions: stronger effect = lower value

Point of comparison: CCCCNc1ccc(C(=O)OCCN(C)C)cc1, cytochrome c release ratio 0.87. Against it:
- Nc1ccc(N=Nc2ccccc2)c(N)n1 — lower, 0.66
- CC(C)NNC(=O)c1ccncc1 — higher, 1.02
- Cc1cc2cc3c(C)cc(=O)oc3c(C)c2o1 — higher, 1.2
- CC/C(=C(/CC)c1ccc(O)cc1)c1ccc(O)cc1 — lower, 0.65
- CN1CCC(=C2c3ccccc3Sc3ccccc32)CC1 — higher, 1.44
- CCCCCCCCNC(C)C(O)c1ccc(SC(C)C)cc1 (configuration not stated) — lower, 0.61
- Cc1cc(O)cc(C)c1Cl — higher, 5.53
- CCn1cc(C(=O)O)c(=O)c2cc3c(cc21)OCO3 — lower, 0.82
- CCN(CC)C(C)CN1c2ccccc2Sc2ccccc21 (configuration not stated) — higher, 0.98
- CCCCC1C(=O)N(c2ccccc2)N(c2ccc(O)cc2)C1=O (configuration not stated) — higher, 0.98
- CC1=NN(c2ccccc2)C(=O)C1 — higher, 0.94
- CCCCC(CC)CN=C(N)NC(N)=NCCCCCCN=C(N)NC(N)=NCC(CC)CCCC (configuration not stated) — higher, 26.4
- O=C1C(O)=C(O)C(=O)C(O)=C1O — higher, 1.43

Assay: inhibitors of polyQ protein aggregation (AID 1604)
Conditions: polyglutamine-induced protein aggregation inhibition assay; stronger effect = higher value; concentration not given here

Point of comparison: Cc1cc2cc3c(C)cc(=O)oc3c(C)c2o1, inhibition of aggregation 74.1%. Against it:
- Nc1ccc(N=Nc2ccccc2)c(N)n1 — lower, 65.5%
- CC(C)NNC(=O)c1ccncc1 — lower, 71.4%
- CC/C(=C(/CC)c1ccc(O)cc1)c1ccc(O)cc1 — lower, 38.5%
- CN1CCC(=C2c3ccccc3Sc3ccccc32)CC1 — higher, 88.8%
- CCCCCCCCNC(C)C(O)c1ccc(SC(C)C)cc1 (configuration not stated) — lower, 63%
- Cc1cc(O)cc(C)c1Cl — higher, 81.6%
- CCn1cc(C(=O)O)c(=O)c2cc3c(cc21)OCO3 — higher, 74.7%
- CCN(CC)C(C)CN1c2ccccc2Sc2ccccc21 (configuration not stated) — lower, 54.5%
- CCCCC1C(=O)N(c2ccccc2)N(c2ccc(O)cc2)C1=O (configuration not stated) — lower, 61%
- CC1=NN(c2ccccc2)C(=O)C1 — lower, 10.2%
- CCCCNc1ccc(C(=O)OCCN(C)C)cc1 — lower, 21.1%
- CCCCC(CC)CN=C(N)NC(N)=NCCCCCCN=C(N)NC(N)=NCC(CC)CCCC (configuration not stated) — higher, 88%
- O=C1C(O)=C(O)C(=O)C(O)=C1O — lower, 8.97%

Assay: enhancers of glutamate uptake in motor neurons, MN-1 cell line (AID 1612);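 also: 0% = mean of DMSO vehicle wells on each plate; positive means more glutamate uptake than control and negative means less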
Conditions: MN-1 motor neuron cells, stronger effect = higher value

Point of comparison: CN1CCC(=C2c3ccccc3Sc3ccccc32)CC1, glutamate uptake change 7.96%. Against it:
- Nc1ccc(N=Nc2ccccc2)c(N)n1 — lower, -9.75%
- CC(C)NNC(=O)c1ccncc1 — lower, -13.1%
- Cc1cc2cc3c(C)cc(=O)oc3c(C)c2o1 — lower, -15.5%
- CC/C(=C(/CC)c1ccc(O)cc1)c1ccc(O)cc1 — lower, -14.4%
- CCCCCCCCNC(C)C(O)c1ccc(SC(C)C)cc1 (configuration not stated) — lower, -7.34%
- Cc1cc(O)cc(C)c1Cl — lower, -5.88%
- CCn1cc(C(=O)O)c(=O)c2cc3c(cc21)OCO3 — lower, 5.71%
- CCN(CC)C(C)CN1c2ccccc2Sc2ccccc21 (configuration not stated) — higher, 47.6%
- CCCCC1C(=O)N(c2ccccc2)N(c2ccc(O)cc2)C1=O (configuration not stated) — lower, 5.7%
- CC1=NN(c2ccccc2)C(=O)C1 — lower, -0.14%
- CCCCNc1ccc(C(=O)OCCN(C)C)cc1 — lower, 5.32%
- CCCCC(CC)CN=C(N)NC(N)=NCCCCCCN=C(N)NC(N)=NCC(CC)CCCC (configuration not stated) — lower, -50.4%
- O=C1C(O)=C(O)C(=O)C(O)=C1O — lower, 5.54%

Assay: reducers of polyQ inclusions in PC12 cells, cell-based, NGF-treated PC12, GFPQ80 (AID 1614);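 also: lower means fewer inclusions and 0 means no inclusions at all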
Conditions: PC12 NGF-treated GFP-polyQ80 inclusion reduction

Point of comparison: CC1=NN(c2ccccc2)C(=O)C1, inclusion score 2. Against it:
- CC(C)NNC(=O)c1ccncc1 — the same, 2
- Cc1cc2cc3c(C)cc(=O)oc3c(C)c2o1 — the same, 2
- CCn1cc(C(=O)O)c(=O)c2cc3c(cc21)OCO3 — the same, 2
- CCCCNc1ccc(C(=O)OCCN(C)C)cc1 — the same, 2

Assay: suppressors of polyglutamine aggregation in yeast, 75Q-TubH (AID 1616)
Conditions: S. cerevisiae 75Q-TubH polyglutamine aggregation suppression; stronger effect = higher value

Point of comparison: CCn1cc(C(=O)O)c(=O)c2cc3c(cc21)OCO3, aggregation suppression score 1.09. Against it:
- Nc1ccc(N=Nc2ccccc2)c(N)n1 — higher, 1.49
- CC(C)NNC(=O)c1ccncc1 — higher, 1.22
- Cc1cc2cc3c(C)cc(=O)oc3c(C)c2o1 — lower, 0.635
- CC/C(=C(/CC)c1ccc(O)cc1)c1ccc(O)cc1 — lower, 0.447
- CN1CCC(=C2c3ccccc3Sc3ccccc32)CC1 — higher, 1.3
- CCCCCCCCNC(C)C(O)c1ccc(SC(C)C)cc1 (configuration not stated) — lower, 0.0242
- Cc1cc(O)cc(C)c1Cl — lower, 0.248
- CCN(CC)C(C)CN1c2ccccc2Sc2ccccc21 (configuration not stated) — higher, 1.19
- CCCCC1C(=O)N(c2ccccc2)N(c2ccc(O)cc2)C1=O (configuration not stated) — lower, 0.77
- CC1=NN(c2ccccc2)C(=O)C1 — lower, 0.985
- CCCCNc1ccc(C(=O)OCCN(C)C)cc1 — lower, 1.05
- CCCCC(CC)CN=C(N)NC(N)=NCCCCCCN=C(N)NC(N)=NCC(CC)CCCC (configuration not stated) — lower, -0.456
- O=C1C(O)=C(O)C(=O)C(O)=C1O — higher, 1.42
